# PubChem BioAssay AID624351 (Southern Research Specialized Biocontainment Screening …, 2012)
# About 1,400 (58%) of roughly 2,400 compounds were called active.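 The calls were made as follows: active = inhibition of 30% or more at any tested dose; inconclusive = primary hits over the limit that were never retested; inactive = the rest.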 The set was probably picked from earlier hits. The list shows a part of the results.
# Assay: ADP Hunter readout inhibition without MgcRacGAP – biochemical, coupled enzyme counter-screen, artefact control for MgcRacGAP inhibitor project, dose response (AID 624351);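 also: signal is the ADP detection kit reading of free GDP without any GAP enzyme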;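 as to inhibition: 0% = median positive control wells and 100% = median negative control wells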
# Settings: fluorescence, no MgcRacGAP; series mostly up to 80 µM; inhibition: at the top concentration
Compound,IC50,inhibition
Oc1ccc(/C=N/n2c(-c3ccco3)csc2=Nc2cccnc2)c(O)c1,34.3 µM (active),
C=CCc1ccc(OCCOCCNCCCC)c(OC)c1,,16.3% (inactive)
CN(C)c1ccc(/C=N/N2CCN(Cc3ccccc3Cl)CC2)cc1,71 µM (active),
CC(=O)Nc1ccc(S(=O)(=O)Nc2ccc(Nc3ccccc3)cc2)cc1,80.7 µM (active),
COc1cc2c[n+](C)c3c4ccccc4ccc3c2cc1OC,,13% (inactive)
Nc1ccc(-c2nc3ccc(N)cc3s2)cc1,75.8 µM (active),
COc1ccc(C2NC(=O)C(C#N)=C(S)N2c2cccc(C)c2)cc1OC (stereo not given),,3.49% (inactive)
COc1cc(/C=C(\C#N)C(=O)Nc2ccc3c(c2)OCCO3)ccc1O,32.5 µM (active),
O=C(O)c1cc(O)c2c(c1)[C@@H]([C@H]1c3cc(C(=O)O)cc(O)c3C(=O)c3c(O[C@@H]4O[C@H](CO)[C@@H](O)[C@H](O)[C@H]4O)cccc31)c1cccc(OC3O[C@H](CO)[C@@H](O)[C@H](O)[C@H]3O)c1C2=O (stereo not given in full),,-39.8% (inactive)
COc1cc(/C=N/NC(=O)c2cnccn2)ccc1O,25.9 µM (active),
CCN1CCN(CCCOc2ccccc2-c2ccccc2)CC1,,21.3% (inactive)
COc1cc(N)c2ncccc2c1SC,51.2 µM (active),
Cc1cc(NC(=O)CN2CCC(C)CC2)no1,,14.8% (inactive)
CS(=O)(=O)Cc1nc2ccccc2oc1=O,74.1 µM (active),
CC(C)N1CCN(C(=O)c2cccc(Cl)c2)CC1,,15.6% (inactive)
COc1cc(/C=C2\SC(=S)N(Nc3ccccc3)C2=O)ccc1O,75.4 µM (active),
Cc1cc2[nH]c3c4ccccc4nc(C)c3c2cc1C,,15.7% (inactive)
CCOc1ccc2nc(NC(=O)CS(=O)(=O)c3ccccc3)sc2c1,,4.87% (inactive)
COc1cc(OC)c(OC)cc1CN1CCN(C(=O)c2cccc3ccccc23)CC1,,17.1% (inactive)
COc1ccc(NC(=S)Nc2cccc3ccccc23)cc1OC,,27.8% (inactive)
Cc1ccc(NC(=O)CNCC(c2ccccc2)N(C)C)cc1F (stereo not given),,21.2% (inactive)
CN(C)S(=O)(=O)c1cccc(NC(=O)CNCC2CCCCC2)c1,,15% (inactive)
COc1nc(Nc2ccc(O)cc2)nc(OC(C(F)(F)F)C(F)(F)F)n1,39 µM (active),
c1csc(CNc2ccc3c(c2)OCCO3)c1,69.2 µM (active),
Cc1ccc(NC(=O)CCC(=O)N/N=C/c2ccc(O)cc2)cc1,51.5 µM (active),
COc1ccc2c(c1)-c1nc(/N=C/c3c(O)ccc4ccccc34)sc1CC2,62.7 µM (active),
Cc1cc(C)c(C)c(OCCNCc2ccccc2)c1,,20.3% (inactive)
CCCCN(CCCC)CCNC(=O)CSCc1ccc(C)cc1,,19.8% (inactive)

Compound,IC50,inhibition
CN1CCC(N(C)CC(=O)Nc2ccc3c(c2)OC(F)(F)O3)CC1,,24.9% (inactive)
CN1CCN(C=NC2=NN(c3cccc(C(F)(F)F)c3)CC2)CC1,34.1 µM (active),
COc1cc(C=C2NC(=O)NC2=O)ccc1O,19.4 µM (active),
CN(c1ccccc1)c1ccc(/C=N/N2CCOCC2)cc1,36.8 µM (active),
O=C(O)CN1C(=O)/C(=C/c2ccc(SCc3ccccc3)o2)SC1=S,,-9.9% (inactive)
C=C(CN(C)C)C(=O)c1ccc(OC2OC(COC(C)=O)C(OC(C)=O)C(OC(C)=O)C2OC(C)=O)cc1 (stereo not given),,-2.5% (inactive)
Nc1ccc2c(c1)C(=O)c1cc(N)c(Cl)cc1-2,49.2 µM (active),
CCOC(=O)/C(C#N)=C1/C(=O)N(Cc2ccccc2)c2ccccc21,,4.83% (inactive)
O=C(CSc1nnnn1C1CC1)N1CCN(c2ccc(O)cc2)CC1,31.5 µM (active),
CCCCN(C)CCNC(=O)CSCc1ccc(C)cc1,inactive,
C/C(=N\NC(=O)c1ccc(O)cc1)c1ccc2c(c1)Nc1ccccc1S2,41.1 µM (active),
CC(C)c1ccc(NC(=O)CNCC(c2ccccc2)N(C)C)cc1 (stereo not given),,18.8% (inactive)
Cc1[nH]nc(-c2ccc(O)c(C)c2O)c1-c1cnn(-c2ccccc2)c1,70.7 µM (active),
Cc1nc2c(=O)[nH]c(=S)[nH]c2[nH]c1=O,,0.49% (inactive)
Oc1ccc(Cl)cc1N=Cc1sc2ccccc2c1Cl,21.4 µM (active),
COc1cc(/C=N/NC(=O)c2cccc(NC(=O)c3ccccc3C)c2)ccc1O,34.4 µM (active),
O=C(CN1CCc2ccccc2C1)Nc1ccccc1C(F)(F)F,,8.43% (inactive)
O=C(CSc1ccc2ccccc2n1)N/N=C/c1ccc(O)cc1,73.6 µM (active),
COc1ccc2c(c1OC)C(=O)OC2CC(=O)c1ccc(O)c(O)c1 (stereo not given),58.7 µM (active),
C=C1c2cccc(O)c2C(O)=C2C(=O)[C@]3(O)C(O)=C(C(N)=O)C(=O)[C@@H](N(C)C)[C@@H]3[C@@H](O)[C@H]12,,-38.6% (inactive)
CCOc1ccccc1NC(=O)C(NCC1(N2CCCCC2)CCCCC1)c1ccccc1 (stereo not given),,17% (inactive)
C=CC[n+]1c(/C=C/c2ccc(OC(C)=O)c(OC)c2)ccc2ccccc21,,8.66% (inactive)
COc1cc(CN2CCN(Cc3ccc(C(F)(F)F)cc3)CC2)cc(OC)c1OC,,10.7% (inactive)
Cc1ccc(S(=O)(=O)N2CCOCC2)cc1NC(=O)CNCc1cccnc1,,19.8% (inactive)
CN(C)c1ccc(NC(=O)COC(=O)CNC(=O)c2cccs2)cc1,55.7 µM (active),
Cc1ccccc1CN1CCN(C(=O)c2cccc3ccccc23)CC1,,8.55% (inactive)
Cc1ccc(/C=N/Nc2ccc(Cl)c(C(=O)O)c2)s1,67.4 µM (active),
